This is part of a sample that, as a whole, favours compounds with a hit. Of some 83,000 tested, about 20% had one in any assay.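 Negative percent growth values reflect cell death: -40 means 40% of the cells present at the start died, and -100 means all died.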 Values without a mark were called inactive. Calls of active or inactive are those of the source. How the source made its calls: active means growth percent below 10; inactive means the rest.
Tests used:
Test in all cases: NCI-60 one-dose screen, 48 h (100 = growth as untreated, 0 = no growth, -100 = all killed)
Details in all cases: 10 µM unless noted
NCI-H23 lung = system: NCI-H23 lung
NCI-H226 lung = system: NCI-H226 lung
NCI-H322M lung = system: NCI-H322M lung
HOP-62 NSCLC = system: HOP-62 NSCLC
NCI-H460 lung = system: NCI-H460 lung
HOP-92 NSCLC = system: HOP-92 NSCLC
NCI-H522 lung = system: NCI-H522 lung
A549/ATCC NSCLC = system: A549/ATCC NSCLC
786-0 renal = system: 786-0 renal
COLO 205 colon = system: COLO 205 colon
DU-145 prostate = system: DU-145 prostate
K-562 leukemia = system: K-562 leukemia
MALME-3M melanoma = system: MALME-3M melanoma
MDA-MB-231 breast = system: MDA-MB-231 breast
RXF 393 renal = system: RXF 393 renal
SF-268 CNS = system: SF-268 CNS
SF-295 CNS = system: SF-295 CNS
SF-539 CNS = system: SF-539 CNS
UACC-257 melanoma = system: UACC-257 melanoma
M14 melanoma = system: M14 melanoma

Compound	growth (NCI-H23 lung)	growth (NCI-H226 lung)	growth (NCI-H322M lung) [%]	growth (HOP-62 NSCLC) [%]	growth (NCI-H460 lung)	growth (HOP-92 NSCLC) [%]	growth (NCI-H522 lung)	growth (A549/ATCC NSCLC) [%]	growth (786-0 renal)	growth (COLO 205 colon)	growth (DU-145 prostate)	growth (K-562 leukemia)	growth (MALME-3M melanoma)	growth (MDA-MB-231 breast)	growth (RXF 393 renal)	growth (SF-268 CNS)	growth (SF-295 CNS) [%]	growth (SF-539 CNS)	growth (UACC-257 melanoma)	growth (M14 melanoma)
CCOC(=O)CC1CSC(Nc2ccccc2)=N1 (stereo not given)	98%	105%	96.5	100	109%	120	94.9%	95.3	98.7%	125%	103%	96.4%	102%	105%	114%	98.7%	104	105%	97.9%	103%
O=C(NC(Cc1nnc2n(Cc3ccccc3)c(=O)c3c4c(sc3n12)CCCC4)c1ccccc1)c1ccccc1 (stereo not given)	90.9%	113%	93.3	71.1	94.4%	74.6	94.8%	90.4	81%	107%	115%	91%	103%	94%	79.4%	89.5%	108	111%	101%	86.9%
Cc1ccc2nc(NC(=O)CSc3nc(-c4ccccc4)c(C#N)c4nnnn34)sc2c1	103%	94.7%	108	97.4	104%	106	89.4%	104	114%	121%	119%	97.8%	109%	113%	120%	113%	103	100%	108%	99.5%
C=C1CC[C@@H]2[C@](C)(COC(C)=O)[C@H](OC(C)=O)CC[C@@]2(C)[C@@H]1CC(Nc1ccc(S(=O)(=O)NC(C)=O)cc1)C1=CCOC1=O (stereo not given in full)	7.36% (active)	-52.3% (active)	35.3	82	5.29% (active)	21	-63.2% (active)	27.9	-66% (active)	-32.7% (active)	0.37% (active)	4.81% (active)	-43.6% (active)	-38.7% (active)	-75.8% (active)	6.72% (active)	58.4	-76.7% (active)	-10.6% (active)	-35.1% (active)
CCN1C(=O)N(CC)C2C1NC(=S)N2/N=C/c1ccc(OC)cc1 (stereo not given)	74.9%	78.8%	79.4	59.5	26.1%	70.5	16.8%	41.7	62.1%	41.7%	78.5%	20.1%	54.4%	69.5%	59.8%	71.8%	42.1	55.2%	61%	29.9%
CN1C(=O)/C(=C2\SC(=Nc3ccccc3)N(Nc3ccccc3)C2=O)c2ccccc21	94.1%	93.8%	95.4	88.1	101%	100	94.5%	98.6	107%	112%	109%	99.5%	110%	91.4%	109%	95.4%	105	94.9%	106%	101%
O=C1/C(=C/c2ccccn2)NC(=S)N1c1ccccc1Cl	56.4%	78.3%	66.7	38.9	31.2%	102	58.1%	51	31.8%	66.4%	54.1%	39.7%	67.7%	36.4%	-7.86% (active)	83.5%	55.9	67.3%	74.5%	42.3%
Cc1cccc(-c2nc(Nc3ccc4ncsc4c3)c3ccccc3n2)n1	57.8%	84.9%	93.5	80.2	36.1%	110	56%	34.5	87.7%	12.8%	90.6%	28.5%	102%	101%	78.8%	98%	88.7	98.1%	81.4%	64%
